In PubChem BioAssay (NCI):
Several values for one entry are separate records, joined by “and”; a condition that tells them apart may be missing. Identical values can stand only once. The panel holds about 79,000 compounds, 15% with a hit somewhere; the sample as a whole holds those more often. A structure can be active in one record and inactive in another. Activity calls are given as the source filed them. No stated cut-off is given here; in the data, active means growth inhibition above about 70%; inactive means the rest.

Assay: NCI Yeast Anticancer Drug Screen. Data for the cln2 rad14 strain (AID 165);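 further: 0% = growth equal to vehicle treated cultures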
Settings: S. cerevisiae cln2 rad14 strain, at 50.0 µM (retest, dose inferred, filed as 5.0), stronger effect = higher value
Procedure, shortened: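 Readout is yeast growth inhibition versus vehicle-treated controls, using a strain with cln2 and rad14 alterations exposed to compound.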

Structure (SMILES)	growth inhibition
COc1ccc(/C=C2\CCc3ccccc3C2=O)cc1OC	48% (inactive)
CC(C)c1ccc(O)c(=O)cc1	21% (inactive) and 15% (inactive) and 2% (inactive)
O=Cc1ccccc1B(O)O	94% (active)
OCC(O)C(O)C(O)C(O)c1nc2ccccc2[nH]1 (centres undefined)	-1% (inactive) and 14% (inactive)
CC(=O)CC[N+](C)(C)C	30% (inactive)
O=C(O)[C@H]1[C@@H](C2CCCCC2)O[C@@H](C2CCCCC2)O[C@H]1C(F)(F)F	-8% (inactive)
CN(NC(=O)/C(=C/C=C/c1ccccc1)NC(=O)c1ccccc1)C1=C(Cl)C(=O)[N+](c2ccccc2)=CC1	35% (inactive)
CCCCOc1ccc(Nc2c3ccccc3nc3ccccc23)cc1	-7% (inactive)
N#C/C(=C1C=C/C(=N\O)C(Cl)=C\1)c1ccccc1	46% (inactive)
COc1cccc2c1C(=O)c1c(O)c3c(c(O)c1C2=O)CC(O)(C(=O)CO)CC3OC1CC(N)C(O)C(C)O1 (centres undefined)	1% (inactive) and 4% (inactive) and 53% (inactive)
COc1ccc(C(=O)OCCc2ccccc2)cc1	-2% (inactive)
Cc1c2ccncc2c(C)c2c1oc1ccccc12	93% (active)
CCCC#CCOC(=O)c1cc([N+](=O)[O-])cc([N+](=O)[O-])c1	99% (active)
Nc1nc(Nc2ccccc2)nc(Nc2ccccc2)n1	8% (inactive)
COc1ccc(/C=C2\S/C(=N/Nc3nc(-c4ccccc4)cs3)NC2=O)cc1OC	95% (active)
CCCCCCCCCCCC[N+](C)(C)Cc1ccccc1 (tested in a mixture with another compound)	99% (active)
CC(O)CN1C(=O)c2cccc3cc([N+](=O)[O-])cc(c23)C1=O (centres undefined)	33% (inactive)
Cc1cc(SC#N)ccc1O	64% (inactive) and 91% (active) and 71% (active)

Structure (SMILES)	growth inhibition
Cn1c(COc2ccc(/C=N/NC(=O)CCC(=O)N/N=C/c3ccc(OCc4c[n+]5ccccc5n4C)cc3)cc2)c[n+]2ccccc12	28% (inactive)
COC1=C(N=[N+]=[N-])C(=O)c2ncccc2C1=O	93% (active)
CCN(CC)c1ccc(N=Nc2cc(S(=O)(=O)O)ccc2O)c(O)c1	39% (inactive)
O=C1C(C(O)(C(F)(F)F)C(F)(F)F)CCC1C(O)(C(F)(F)F)C(F)(F)F (centres undefined)	46% (inactive)
COc1nc(N)c(N=CC(OC(C)=O)C(OC(C)=O)C(COC(C)=O)OC(C)=O)c(=O)n1C (centres undefined)	-13% (inactive) and 6% (inactive) and 19% (inactive)
CN(C)CCNC(=O)c1cccc2nc3c(ccc4ccccc43)nc12	57% (inactive)
O=S(=O)(CCC[C@H]1[C@@H](CCOCc2ccccc2)C2CCCN1O2)c1ccccc1 (some centres undefined)	46% (inactive)
CCC(C)/C(C)=N/NC(N)=O (centres undefined)	12% (inactive)
Nc1c([N+](=O)[O-])cc2c3c(cccc13)CC2	20% (inactive)
CC1=Cc2ccc(C)cc2C(=O)C1=O	99% (active)
C=Cc1c(C)c(O)cc2c1-c1ccc(O)c(C)c1CC2	59% (inactive)
NCC(O)CSCc1ccc(Cl)cc1 (centres undefined)	10% (inactive)
C[n+]1c(-c2ccc(NC(=O)c3ccc(C(=O)Nc4ccc(-c5cn6ccccc6[n+]5C)cc4)cc3)cc2)cn2ccccc21	96% (active)
Nc1ccccc1SSc1ccccc1N	99% (active) and 5% (inactive)
CCCCCCCCCCCC[N+](C)(C)C	97% (active) and 96% (active) and 99% (active)
CNC(=O)OCc1c(COC(=O)NC)c(C)n(-c2ccc(Cl)c(Cl)c2)c1C	-10% (inactive)
[O-]c1c2cc(-[n+]3c(-c4ccccc4)cc(-c4ccccc4)cc3-c3ccccc3)cc1COCCOCCOCCOCCOC2	12% (inactive)
C[Si](C)(C)Cc1ccccc1C(=O)O	86% (active)

Same assay, conditions: S. cerevisiae cln2 rad14 strain, at 50.0 µM, stronger effect = higher value

Structure (SMILES)	growth inhibition
COc1ccc(/C=C2\CCc3ccccc3C2=O)cc1OC	60.9% (inactive)
CC(C)c1ccc(O)c(=O)cc1	91.3% (active) and 90.5% (active) and 91.5% (active)
O=Cc1ccccc1B(O)O	96.5% (active)
CC(=O)CC[N+](C)(C)C	-41.7% (inactive)
O=C(O)[C@H]1[C@@H](C2CCCCC2)O[C@@H](C2CCCCC2)O[C@H]1C(F)(F)F	87.3% (active)
CN(NC(=O)/C(=C/C=C/c1ccccc1)NC(=O)c1ccccc1)C1=C(Cl)C(=O)[N+](c2ccccc2)=CC1	15.8% (inactive)
CCCCOc1ccc(Nc2c3ccccc3nc3ccccc23)cc1	88.8% (active)
N#C/C(=C1C=C/C(=N\O)C(Cl)=C\1)c1ccccc1	-43.9% (inactive)
COc1ccc(C(=O)OCCc2ccccc2)cc1	-10.5% (inactive)
Cc1c2ccncc2c(C)c2c1oc1ccccc12	94.2% (active)
CCCC#CCOC(=O)c1cc([N+](=O)[O-])cc([N+](=O)[O-])c1	99.5% (active)
Nc1nc(Nc2ccccc2)nc(Nc2ccccc2)n1	81.2% (active)
COc1ccc(/C=C2\S/C(=N/Nc3nc(-c4ccccc4)cs3)NC2=O)cc1OC	91% (active)
CCCCCCCCCCCC[N+](C)(C)Cc1ccccc1 (tested in a mixture with another compound)	98.5% (active) and 97.3% (active) and 96% (active)
CC(O)CN1C(=O)c2cccc3cc([N+](=O)[O-])cc(c23)C1=O (centres undefined)	13.4% (inactive)
Cc1cc(SC#N)ccc1O	32.8% (inactive) and 83.2% (active) and 70% (inactive)
Cn1c(COc2ccc(/C=N/NC(=O)CCC(=O)N/N=C/c3ccc(OCc4c[n+]5ccccc5n4C)cc3)cc2)c[n+]2ccccc12	18.8% (inactive)

Structure (SMILES)	growth inhibition
COC1=C(N=[N+]=[N-])C(=O)c2ncccc2C1=O	80.5% (active)
CCN(CC)c1ccc(N=Nc2cc(S(=O)(=O)O)ccc2O)c(O)c1	21.5% (inactive)
O=C1C(C(O)(C(F)(F)F)C(F)(F)F)CCC1C(O)(C(F)(F)F)C(F)(F)F (centres undefined)	14.2% (inactive)
CN(C)CCNC(=O)c1cccc2nc3c(ccc4ccccc43)nc12	26.9% (inactive)
O=S(=O)(CCC[C@H]1[C@@H](CCOCc2ccccc2)C2CCCN1O2)c1ccccc1 (some centres undefined)	42.5% (inactive)
CCC(C)/C(C)=N/NC(N)=O (centres undefined)	22.5% (inactive)
Nc1c([N+](=O)[O-])cc2c3c(cccc13)CC2	21.5% (inactive)
CC1=Cc2ccc(C)cc2C(=O)C1=O	98.2% (active)
C=Cc1c(C)c(O)cc2c1-c1ccc(O)c(C)c1CC2	10.6% (inactive)
NCC(O)CSCc1ccc(Cl)cc1 (centres undefined)	86.5% (active)
C[n+]1c(-c2ccc(NC(=O)c3ccc(C(=O)Nc4ccc(-c5cn6ccccc6[n+]5C)cc4)cc3)cc2)cn2ccccc21	51.5% (inactive)
Nc1ccccc1SSc1ccccc1N	99.2% (active) and 98.8% (active)
CCCCCCCCCCCC[N+](C)(C)C	71.8% (active) and -21.6% (inactive) and 66.2% (inactive)
CNC(=O)OCc1c(COC(=O)NC)c(C)n(-c2ccc(Cl)c(Cl)c2)c1C	84.5% (active)
[O-]c1c2cc(-[n+]3c(-c4ccccc4)cc(-c4ccccc4)cc3-c3ccccc3)cc1COCCOCCOCCOCCOC2	17.1% (inactive)
C[Si](C)(C)Cc1ccccc1C(=O)O	98% (active)
